Assay results as given in PubChem BioAssay (Tox21).
Several values for one entry are separate records, joined by “and”; a condition that tells them apart may be missing. Equal entries are not always repeated. Results filed as inconclusive are left out. Activity calls are given as the source filed them. Calls come from the whole dose curve.

assay: qHTS assay for small molecule agonists of the p53 signaling pathway - cell viability (AID 651633); details: p53RE-bla HCT-116 viability, ATP luminescence, 16 h; series mostly up to 83.3 µM; activity change, negative = cytotoxicity: at the top concentration; note: nearly all actives have a fitted effect of over 30% in size;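 for activity change, negative = cytotoxicity: p53RE-bla HCT reporter cells with a stable beta-lactamase p53 reporter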
Description: National Center for Advancing Translational Sciences [NCATS]
NIH Chemical Genomics Center [NCGC]
U.S. Environmental Protection Agency [EPA]
National Institutes of Environmental Health Sciences [NIEHS]
National Toxicology Program [NTP]
U.S. Food and Drug Administration [FDA]
p53, a tumor suppressor protein, is activated following cellular insult, including DNA damage and other cellular stresses. The activation of p53 regulates cell fate by inducing DNA repair, cell cycle arrest, apoptosis, or cellular senescence. The activation of p53, therefore, is a good indicator of DNA damage and other cellular stresses. […] The activation of the reporter gene under culture conditions can be detected by fluorescence intensity. This cell line was used to screen the Tox21 compound library in a 1536-well plate format and to identify agonists that activate the p53 signaling pathway.
Tox21 Assay Protocol Summary:
The p53RE-bla cells were dispensed at 4,000 cells/5 ul/well in 1536-well black wall/clear bottom plates using a Multidrop dispenser. After the assay plates were incubated at a 37 C/5% CO2 incubator for 5 hours, 23 nL of compounds dissolved in DMSO, positive controls or DMSO only was transferred to the assay plate by a pin tool. The plates were incubated at 37 C for 16 hours. After 1 uL of LiveBLAzerTM B/G FRET substrate was added using a Flying Reagent Dispenser, the plates were incubated at room temperature for 2 hours, and fluorescence intensity was measured by an Envision plate reader.
For cell viability readout that measures cytotoxicity, 4 ul/well of CellTiter-Glo reagent was added into the assay plates using a Flying Reagent Dispenser. After 30 min incubation at room temperature, the luminescence intensity in the plates was measured using a ViewLux plate reader.
% is set by controls: 0 for no effect and ±100 for the full control effect; potency is the fitted concentration of half-maximal effect.

SMILES	Potency	activity change, negative = cytotoxicity
CN1CCN(c2ccccc2/C=C2\SCCN(c3ccc(Cl)c(Cl)c3)C2=O)CC1	61.1 µM (active)	
CCN(CC)C(=O)c1cccnc1		12.2% (inactive)
CC/C=C\C/C=C\C/C=C\C/C=C\C/C=C\C/C=C\CCC(=O)O		-15% (inactive)
CC1(C)S[C@@H]2[C@H](N3C(=O)C(c4ccccc4)NC3(C)C)C(=O)N2[C@H]1C(=O)O (stereo not given in full)		8.34% (inactive)
C[S+](CC[C@H](N)C(=O)O)C[C@H]1O[C@@H](n2cnc3c(N)ncnc32)[C@H](O)[C@@H]1O (stereo not given in full)	inactive	
Cc1ccc(C(C)(C)c2ccc(C)cc2)cc1		8.27% (inactive)
CC1CCCCN1CCCOC(=O)c1ccccc1 (stereo not given)		-9.93% (inactive)
CC(=O)OCC(=O)[C@@]1(O)CC[C@H]2[C@@H]3C[C@H](C)C4=CC(=O)C=C[C@]4(C)[C@H]3[C@@H](O)C[C@@]21C		-22.1% (inactive)
COc1cc2c(cc1O)CCN[C@]21CS[C@@H]2c3c(OC(C)=O)c(C)c4c(c3[C@H](COC1=O)N1[C@@H]2[C@H]2c3c(cc(C)c(OC)c3O)C[C@@H]([C@@H]1O)N2C)OCO4	inactive	
CN1[C@@H](CC(=O)c2ccccc2)CCC[C@H]1C[C@H](O)c1ccccc1		-25.1% (inactive)
O=C(O)c1cc(O)c2c(c1)[C@H]([C@H]1c3cc(C(=O)O)cc(O)c3C(=O)c3c(O[C@@H]4O[C@H](CO)[C@@H](O)[C@H](O)[C@H]4O)cccc31)c1cccc(O[C@@H]3O[C@H](CO)[C@@H](O)[C@H](O)[C@H]3O)c1C2=O		9.92% (inactive)
CC(C)C[C@H](NC(=O)[C@@H](COC(C)(C)C)NC(=O)[C@H](Cc1ccc(O)cc1)NC(=O)[C@H](CO)NC(=O)[C@H](Cc1c[nH]c2ccccc12)NC(=O)[C@H](Cc1cnc[nH]1)NC(=O)[C@@H]1CCC(=O)N1)C(=O)N[C@@H](CCCN=C(N)N)C(=O)N1CCC[C@H]1C(=O)NNC(N)=O	inactive	
CS(=O)(=O)c1ccc([C@@H](O)[C@@H](COC(=O)CN)NC(=O)C(Cl)Cl)cc1		-23% (inactive)
NCC(O)CC(=O)O (stereo not given)		10.6% (inactive)
C[S+](C)CCC(N)C(=O)O (stereo not given)		5.62% (inactive)
Nc1c(CC(=O)O)cccc1C(=O)c1ccccc1	inactive	
CO/N=C(\C(=O)N[C@@H]1C(=O)N2C(C(=O)[O-])=C(C[n+]3cccc4c3CCC4)CS[C@H]12)c1csc(N)n1		13.4% (inactive)
CC(C)NCC1CCc2cc(CO)c([N+](=O)[O-])cc2N1 (stereo not given)		-13.6% [at 39.1 µM] (inactive)
N=C(N)c1ccc(/C=C/c2ccc(C(=N)N)cc2O)cc1		22.8% (inactive)
NCCCC(=O)O		11.6% (inactive)

SMILES	Potency	activity change, negative = cytotoxicity
CN1CCN(CCCN2c3ccccc3Sc3ccc(Cl)cc32)CC1	29.8 µM (active)	
O=C(O)/C=C/C(O)c1ccc(Cl)cc1 (stereo not given)		9.86% (inactive)
O=C1c2ccccc2C(=O)C1c1ccc(F)cc1		10% (inactive)
Nc1cc(Cl)c(NC2=NCCN2)c(Cl)c1		-4.96% (inactive)
C[C@@H]1O[C@@H](OC[C@H]2O[C@@H](Oc3c(-c4ccc(OCCO)c(OCCO)c4)oc4cc(OCCO)cc(O)c4c3=O)[C@H](O)[C@@H](O)[C@@H]2O)[C@H](O)[C@H](O)[C@H]1O		-6.3% (inactive)
NC(N)=NCCCCN=C(N)N		24.4% (inactive)
CCCCCCCCCC[N+](C)(CCCCCCCCCC)CCC[Si](OC)(OC)OC	48.6 µM (active)	
COc1cc(/C=C/C(=O)CC(=O)/C=C/c2ccc(O)c(OC)c2)ccc1O	18.8 µM (active) and 54.8 µM (active)	
COc1cc([C@@H]2c3cc4c(cc3[C@@H](O[C@@H]3O[C@@H]5CO[C@@H](C)O[C@H]5[C@H](O)[C@H]3O)[C@H]3COC(=O)[C@H]23)OCO4)cc(OC)c1O	inactive	
CC(=O)OCC1=C(C(=O)O)N2C(=O)[C@@H](NC(=O)Cc3ccccc3)[C@H]2SC1		8.21% (inactive)
CO[C@H](C(=O)[C@@H](O)[C@@H](C)O)C1Cc2cc3cc(O[C@H]4C[C@@H](O[C@H]5C[C@@H](O)[C@H](O)[C@@H](C)O5)[C@@H](O)[C@@H](C)O4)c(C)c(O)c3c(O)c2C(=O)[C@H]1O[C@H]1C[C@@H](O[C@H]2C[C@@H](O[C@H]3C[C@](C)(O)[C@H](O)[C@@H](C)O3)[C@H](O)[C@@H](C)O2)[C@H](O)[C@@H](C)O1 (stereo not given in full)	inactive	
NCC1CCC(C(=O)O)CC1 (stereo not given)		11.3% [at 39.1 µM] (inactive)
CN=C(N)NCCC[C@H](N)C(=O)O	inactive	
N#Cc1nc(Cl)c(Cl)c(Cl)c1Cl	10.9 µM (active)	
CCCCCCCCCCCCCCCCCCNC(=O)OC1CCN(C(=O)OC[C@H](COC(=O)N(Cc2cccc[n+]2CC)C(=O)c2ccccc2OC)OC)CC1	26.6 µM (active)	
CN1CCN(CCCN2c3ccccc3Sc3ccc(C(F)(F)F)cc32)CC1	29.8 µM (active)	
CCC1OC(=O)C[C@@H](O)[C@H](C)[C@@H](O[C@@H]2O[C@H](C)C[C@H](N(C)C)[C@H]2O)[C@@H](CC=O)C[C@@H](C)C(=O)/C=C/[C@]2(C)OC2C1C (stereo not given in full)	inactive	
CCOc1ccc(NC(=S)Nc2ccc(OCC)cc2)cc1		-8.11% (inactive)
C=CC1=C(C(=O)O)N2C(=O)[C@@H](NC(=O)/C(=N\O)c3csc(N)n3)[C@H]2SC1 (stereo in doubt)	inactive	
CC(C)(Oc1ccc(C2CCCc3ccccc32)cc1)C(=O)O (stereo not given)		11.1% (inactive)
